Sampled rows, rich in hits. Any-hit rate of the full collection: about 8.1%.
ELG1 DNA repair: ELG1-dependent DNA repair inhibition; Potency, µM (series often up to 46.1 µM), for inactives: at the top dose activity change, negative = inhibition, hits mostly inhibitors; 330,000 compounds, 2.3% hits; HEK293T ELG1-luciferase reporter, luminescence, 16 h; DNA damage induced by 5-fluorouridine; note: % is set by controls: 0 for no effect and ±100 for the full control effect; nearly all actives have a fitted effect of over 55% in size
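Step one: seed 2,000 cells per well. Step two: pin-transfer compound or DMSO alongside 5-fluorouridine. Step three: incubate 16 hr, 37 °C, 5% CO2. Step four: add ONE-Glo, wait 30 min, read luminescence.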
SW480 rereplic: inducers of DNA re-replication in SW480 colon cancer cells | SW480 DNA re-replication, Hoechst DNA content imaging, 48 h | Potency, µM (top dose mostly 46.1 µM), for the others: at the top dose re-replication activation, hits mostly activators | 340,000 compounds, 1.8% hits | AID 624297; note: % of control where 0% means no effect; nearly all actives have a fitted effect of over 55% in size
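Image-based DNA-content assay: after two days of treatment, nuclei were labelled with the DNA dye Hoechst and imaged, and hits were compounds raising the count of nuclei showing high fluorescence intensity.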
MCF10A rerep: induces DNA re-replication in MCF 10a normal breast cells; MCF 10A DNA re-replication, Hoechst nuclear intensity, 48 h; Potency, µM (series often up to 46.1 µM), without a hit: top-dose activity, positive = re-replication, hits mostly activators; 350,000 compounds, 2.9% hits; AID 624296; note: % of control where 0% means no effect; nearly all actives have a fitted effect of over 50% in size
KB-3-1 tox: KB-3-1 parental cell cytotoxicity; KB-3-1 viability, CellTiter-Glo ATP luminescence, 72 h; Potency, µM (titrated, usually from 46.1 µM), hits mostly cytotoxic; 400,000 compounds, 1.4% hits; AID 1347075; note: % is set by controls: 0 for no effect and ±100 for the full control effect; nearly all actives have a fitted effect of over 60% in size
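Screening of KB-3-1 cells (DMEM, 10% FBS, phenol-red free) ran from lowest to highest compound concentration; after 72 h at 37 °C viability was read luminescently and curves fitted.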
KB-V1 MDR tox: kills drug-selected multidrug resistant KB-V1 cells | Potency, µM (top dose mostly 46.1 µM), most hits filed as cytotoxic | 400,000 compounds, 3.4% hits | KB-V1 MDR cells viability, CellTiter-Glo, 72 h; note: % is set by controls: 0 for no effect and ±100 for the full control effect; nearly all actives have a fitted effect of over 60% in size
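Cells of the MDR subline KB-V1 are plated, dosed with compound at multiple concentrations, and incubated 72 h at 37 degrees C; CellTiter-Glo is then added and luminescence read after 10 min.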
An asterisk follows results filed as active; i = inactive; ? = inconclusive; / = no result given; ! = repeats disagree; [ ] = dose if it differs, or a comment. Calls come from the whole dose curve; as a rule, active = well fitted curve in the direction sought with a large enough effect; inconclusive = small, poorly fitted or top-dose-only effect, or another doubt; inactive = no such curve, though single readings can be large; an effect the other way counts as inactive or inconclusive. Potency is the fitted concentration of half-maximal effect.

SMILES	ELG1 DNA repair	SW480 rereplic	MCF10A rerep	KB-3-1 tox	KB-V1 MDR tox
Cc1ccc(Cl)cc1-n1ncc2c(Nc3ccc4c(c3)OCCO4)ncnc21	/	/	/	i	i
CCn1c(CN2CCC(C)CC2)nc2cc(NC(=O)c3cccc([N+](=O)[O-])c3)ccc21	/	/	/	i	i
COc1cc(-c2cc(C(=O)Nc3ccccc3N3CCOCC3)c3ccccc3n2)cc(OC)c1OC	5.8µM*	2%	?	i	9.2µM*
O=C(Nc1ccc(Br)cc1Cl)NC1CC1	-29%	-6%	4%	i	i
c1ccc2c(c1)CCN(c1nc3cc4c(cc3s1)OCCO4)C2	?	4%	15µM*	?	?
COc1ccccc1C(=O)NC(=O)COC(=O)CCOc1ccc(C)cc1	14%	-12%	1%	i	i
Cc1ccc(N2C(=O)C3C4C=CC(CNC(=S)N5CCN(c6cccc(C)c6)C(C)C5)(O4)C3C2=O)cc1 (configuration not stated)	3%	10µM*	21µM*	?	?
COC(=O)c1ccc(OCCOCCOc2cccc3ccc(C)nc23)cc1	?	1%	1%	i	15µM*
O=C(CSc1nc2ccccc2n1-c1ccccc1)Nc1ncc(Cl)cc1Cl	5%	7%	?	5.2µM*	?
Cc1ccc2ccc3cc(C(=O)Nc4ccc(C)c(F)c4)nc3c2[nH]1	/	/	/	i	?
CN(C(=O)CSc1nnnn1C)C1(C#N)CCCCC1	17%	-10%	-2%	i	?
CCOC(=O)c1c(NC(=O)c2ccc(OCC)c(Br)c2)sc2c1CCCC2	/	/	/	i	i
Cc1ccc(-n2c(N)c(C(=O)Nc3c(C)n(C)n(-c4ccccc4)c3=O)c3nc4ccccc4nc32)cc1	2%	1%	1%	?	23µM*
COc1cc2c(c(OC)c1OC)-c1ccc(SC)c(=O)cc1C(NC=O)CC2 (configuration not stated)	/	?	?	0.0065µM*	0.29µM*
COc1ccc(Cn2cc(CN3CCc4onc(-c5ccccc5OC)c4C3=O)nn2)cc1	/	/	/	i	i
Cc1ccc(NC(=O)CN(c2ccccc2)S(=O)(=O)N(C)C)cc1Cl	/	/	/	?	12µM*
Oc1ccc(/C=N/N=C(c2ccccc2)c2ccccc2)c(O)c1O	-17%	-2%	21µM*	?	i
Cc1nc2ccc(NC(=O)c3nn(CC(C)C)c(=O)c4ccccc34)cc2s1	-25%	-3%	?	?	?
CCn1c(/C=C/c2ccccc2)nc2ccccc21	?	?	?	i	?
CCOCCc1nnc(NC(=O)CCS(=O)(=O)c2ccccc2)s1	-3%	?	21µM*	i	i
CC(C)(C)c1ccc(S(=O)(=O)/N=C2\C=C(NS(=O)(=O)c3ccccc3)C(=O)c3ccccc32)cc1	?	?	-17%	i	i
CCN(CC)S(=O)(=O)c1ccc(N(C)C)c(NC(=O)CSCc2c(C)noc2C)c1	21µM*	?	13%	i	?
N#CC1C(=O)NC(=O)C(C#N)C12CCCC2 (configuration not stated)	/	/	/	i	i
Cc1c(C(=O)NCc2ccc(C(C)C)cc2)sc(=O)n1Cc1cccc(F)c1	/	/	/	i	i
COc1ccccc1N1CCN(C(=O)c2cn(C)c3ccc(S(=O)(=O)N(C)C4CCCCC4)cc3c2=O)CC1	/	/	/	?	i
COc1cccc(CNC(=O)C2CCCN(S(C)(=O)=O)C2)c1 (configuration not stated)	-5%	2%	21µM*	i	i
Cn1c(=O)[nH]c(=O)c2c1nc(N1CCNCC1)n2Cc1ccccc1Cl	1%	-38%	2.9µM*	i	i
CCOC(=O)N1CCN(C(=O)COc2cccc3c2CCN(Cc2ccc(F)cc2)C3=O)CC1	21µM*	-3%	1%	?	?

Bioassay records as filed in PubChem.
